PubChem BioAssay (EPA / NIEHS)
Active and inactive are the calls of the source. Rule for the calls: active = hit-call score of the fitted dose curve at least 0.9, where 1 is the maximum; inactive = score below 0.9.

Test: ATG_AP_1_CIS: Attagene CIS-FACTORIAL HepG2 Assay for human Activator Protein 1 (AP-1) (AID 2282931)
Details: HepG2 Attagene cis-factorial AP-1 reporter mRNA; actives raise or lower the signal
Protocol: ATG_CIS is a cell-based, multiplexed-readout assay that uses HepG2, a human liver cell line, with measurements taken at 24 hours after chemical dosing in a 24-well plate.ATG_AP_1_CIS is one of 52 assay component(s) measured or calculated from the ATG_CIS assay. It is designed to make measurements of mRNA induction, a form of inducible reporter, as detected with fluorescence intensity signals by Reverse transcription polymerase chain reaction (RT-PCR) and Capillary electrophoresis technology.Data from the assay component ATG_AP_1_CIS was analyzed into 1 assay endpoint. This assay endpoint, ATG_AP_1_CIS, was analyzed with bidirectional fitting relative to DMSO as the negative control and baseline of activity. Using a type of inducible reporter, measures of mRNA for gain or loss-of-signal activity can be used to understand the reporter gene at the transcription factor-level as they relate to the gene FOS and JUN. Furthermore, this assay endpoint can be referred to as a primary readout, because this assay has produced multiple assay endpoints where this one serves a reporter gene function. To generalize the intended target to other relatable targets, this assay endpoint is annotated to the dna binding intended target family, where the subfamily is basic leucine zipper.
Human liver HepG2 cells are transiently transfected with multiple reporter transcription units (MRTUs) in 6-well plates using FuGene 6 reagent (Roche; 3 ml FuGene/1 mg DNA). The MRTU constructs are regulated by a cis-regulating element (promoter). […] A major difference between the CIS and TRANS system is that in CIS activities of endogenous TFs are measured, whereas the TRANS assay evaluates changes in activities of exogenous, chimeric NR-Gal4 proteins. […] At the end of 24 hour incubation, total RNA was isolated using TriZol reagent (Invitrogen). The isolated RNA is then reverse-transcribed using oligo(dT) primer and Mo-MLV reverse transcriptase (Invitrogen) with DNAse I (Ambion) treatment for 30 min. The one-tenth of the produced cDNA was amplified by PCR using Taq DNA polymerase (Invitrogen) and two reporter sequence-specific primers. The PCR products were fluorescently labeled by primer extension with 6-arboxyfluorescein (6-FAM) 5'-labeled reporter sequence-specific primer (2 min at 95 C, 20 s at 68 C and 10 min at 72 C) and these products were digested with 5U of HpaI (New England Biolabs) for 2h at 37 C. The fragments were purified using Qiaquick PCR columns (Qiagen), analyzed on an ABI 3130xL genetic analyzer (Applied Biosystems) with peak positions identified by using a set of X-rhodamine (ROX)-labeled MapMarker1000 molecular weight standards (BioVentures). The raw capillary electrophoresis data was processed using Attagraph software (Attagene).

Compound | outcome | AC50
CCc1cccc(C)c1N(C(=O)CCl)[C@@H](C)COC | inactive | –
CC(C)[C@@H](C(=O)O[C@@H](C#N)c1cccc(Oc2ccccc2)c1)c1ccc(Cl)cc1 | inactive | –
S=c1[nH]c2ccccc2[nH]1 | inactive | –
CN(N=O)c1ccccc1 | inactive | –
COc1cc(OC)nc(Oc2cccc(Oc3nc(OC)cc(OC)n3)c2C(=O)O)n1 | inactive | –
Cc1cc(C)c(C2=C(OC(=O)CC(C)(C)C)C3(CCCC3)OC2=O)c(C)c1 | – | 174 µM (active)
C[C@]12CCC(=O)C(O)=C1CC[C@@H]1[C@@H]2CC[C@]2(C)C(=O)CC[C@@H]12 | inactive | –
O=C(O)c1cc[c]([Hg][Cl])cc1 | inactive | –
CSc1nc(N=[N+]=[N-])nc(NC(C)C)n1 | inactive | –
C=CC(=O)OCCO | – | 75.6 µM (active)
CCc1cc(C)cc(CC)c1-c1c(OC(=O)C(C)(C)C)n2n(c1=O)CCOCC2 | inactive | –
N#CCCCCC#N | inactive | –
ClC1=C(Cl)[C@]2(Cl)[C@@H]3[C@@H](Cl)[C@H](Cl)C[C@@H]3[C@@]1(Cl)C2(Cl)Cl | inactive | –
CCOP(=O)(OCC)Oc1ccc([N+](=O)[O-])cc1 | inactive | –
c1cc(OCC2CO2)ccc1Cc1ccc(OCC2CO2)cc1 (stereo not given) | – | 59.1 µM (active)
CCCCCCC1CCOC1=O (stereo not given) | inactive | –
C=CC(=O)OCC(CC)CCCC (stereo not given) | inactive | –
C=CC(=O)OC | inactive | –
CC(C)COP(=O)(OCC(C)C)OCC(C)C | inactive | –
[Cl][Sb]([Cl])[Cl] | – | 100 µM (active)

Compound | outcome | AC50
Cc1ccc(N(SC(F)(Cl)Cl)S(=O)(=O)N(C)C)cc1 | inactive | –
Cc1ncc(C[n+]2csc(CCO)c2C)c(N)n1 | inactive | –
C#CC1(O)CCCCC1 | inactive | –
CC(C)CCCCCCCOP(=O)(Oc1ccccc1)Oc1ccccc1 | – | 33.3 µM (active)
CCOP(=O)(OCC)OCC | inactive | –
Nc1ccc(-c2ccc(N)c(N)c2)cc1N | inactive | –
CC=Cc1ccc2c(c1)OCO2 | inactive | –
CC(Cc1ccc(C(C)(C)C)cc1)CN1C[C@@H](C)O[C@@H](C)C1 (stereo not given in full) | – | 40.6 µM (active)
CC1(C)[C@H](C(=O)O[C@H](C#N)c2cccc(Oc3ccccc3)c2)[C@@H]1C=C(Br)Br | inactive | –
CC(C)c1ccc(O)cc1 | inactive | –
N#CCNCC#N | inactive | –
[Cl-].[Cl-].[Cl-].[Yb+3] | inactive | –
O=C(NCNC(=O)NC1C(=O)NC(=O)N1CO)NC1C(=O)NC(=O)N1CO (stereo not given) | – | 130 µM (active)
CN1C[C@H](C(=O)N[C@]2(C)O[C@@]3(O)[C@@H]4CCCN4C(=O)[C@H](Cc4ccccc4)N3C2=O)C=C2c3cccc4[nH]cc(c34)C[C@H]21 | – | 23.1 µM (active)
CCCCCCCCCCCC#N | – | 73.6 µM (active)
CC(=O)/C=C/c1ccccc1 | – | 86.4 µM (active)
c1ccc(P(c2ccccc2)c2ccccc2)cc1 | inactive | –
Nc1ccc([N+](=O)[O-])cc1N | inactive | –
N#Cc1cc(I)c(O)c(I)c1 | – | 100 µM (active)
O=[N+]([O-])O | inactive | –
